The entries come from a sample that favours hits as a whole.
FBPA Giardia inh: qHTS Assay for Inhibitors of Fructose-1,6-bisphosphate Aldolase from Giardia Lamblia; A8B2U2; purified Giardia FBPA; Potency, µM (top dose mostly 59.6 µM), for inactives: at the top dose activity, negative = inhibition, usual class: inhibitors; 290,000 compounds, 0.71% hits; AID 2451, 2010; also: potency is read from the fitted curve at half-maximal effect; % is scaled to controls: 0 for no effect and ±100 for the full control effect; nearly all actives have a fitted effect of over 55% in size
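40 nM FBPA preincubated 10 min at RT with compound (up to 57.5 uM final), then substrate plus GAPDH/TPI/NAD/arsenate coupling and diaphorase/resazurin added. Fluorescence read after 20 min at RT, 525/598 nm.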
Sm TGR block: qHTS Assay for the Inhibitors of Schistosoma Mansoni Peroxiredoxins; Schistosoma mansoni thioredoxin glutathione reductase (TGR), Q962Y6; purified TGR, DTNB reduction, TNB absorbance 405 nm; Potency, µM (highest dose often 114 µM), without a hit: top-dose activity change, negative = inhibition, usual class: inhibitors; 360,000 compounds, 3% hits; also: potency is read from the fitted curve at half-maximal effect; % is scaled to controls: 0 for no effect and ±100 for the full control effect; nearly all actives have a fitted effect of over 60% in size
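Kinetic colorimetric format: TGR-catalysed, NADPH-driven DTNB reduction monitored via TNB absorbance. Enzyme dispensed at 20 nM; compound exposure 15 min at room temperature before reaction start.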
TbPYK inhibitor: qHTS of Trypanosoma Brucei Inhibitors. pyruvate kinase (Trypanosoma brucei), Q57TT1. TbPYK enzyme, Kinase-Glo Plus ATP luminescence, 45 min. 410,000 compounds, 0.12% hits. Potency, µM (highest dose often 76.8 µM), for the others: at the highest dose activity, negative = inhibition, hits mostly inhibitors. AID 624173, 2012; also: potency is read from the fitted curve at half-maximal effect; % is scaled to controls: 0 for no effect and ±100 for the full control effect; nearly all actives have a fitted effect of over 50% in size
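Enzyme and substrate buffer are dispensed first and compound is pin-transferred. ADP at 130 uM final then starts the reaction, which runs 45 min at room temperature. Detection reagent is added for 10 min before luminescence is imaged.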
Shiga toxin inh: A qHTS for Small Molecule Inhibitors of Shiga Toxin | AID 2315, 2010 | inhibition, % at 38.7 µM | 290,000 compounds, 9.2% hits | Vero cells, Shiga toxin protein synthesis inhibition reporter; in the data active = inhibition mostly above about 28%, no sharp cut-off; inactive = mostly below about 43%; also: 0% is about no effect
Cycloheximide cs: Cycloheximide Counterscreen for Small Molecule Inhibitors of Shiga Toxin; 300,000 compounds, 12% hits; cell reporter, cycloheximide protein synthesis inhibition counterscreen; AID 2314, 2010; max response, %; in the data active = max response mostly above about 13%, no sharp cut-off; inactive = mostly below about 14%; also: read at 38.3 µM for the half of the compounds with a filed dose; 0% is about no effect
LmPK inhibitor: qHTS Assay for Inhibitors of Leishmania Mexicana Pyruvate Kinase (LmPK); purified LmPK, Kinase-Glo ATP luminescence, 1 h; Potency, µM (doses to about 57.5 µM), inactives show at the highest dose activity change, negative = inhibition, hits mostly inhibitors; 290,000 compounds, 0.37% hits; also: potency is read from the fitted curve at half-maximal effect; % is scaled to controls: 0 for no effect and ±100 for the full control effect
Target sequence (Q27686 whole entry, looked up): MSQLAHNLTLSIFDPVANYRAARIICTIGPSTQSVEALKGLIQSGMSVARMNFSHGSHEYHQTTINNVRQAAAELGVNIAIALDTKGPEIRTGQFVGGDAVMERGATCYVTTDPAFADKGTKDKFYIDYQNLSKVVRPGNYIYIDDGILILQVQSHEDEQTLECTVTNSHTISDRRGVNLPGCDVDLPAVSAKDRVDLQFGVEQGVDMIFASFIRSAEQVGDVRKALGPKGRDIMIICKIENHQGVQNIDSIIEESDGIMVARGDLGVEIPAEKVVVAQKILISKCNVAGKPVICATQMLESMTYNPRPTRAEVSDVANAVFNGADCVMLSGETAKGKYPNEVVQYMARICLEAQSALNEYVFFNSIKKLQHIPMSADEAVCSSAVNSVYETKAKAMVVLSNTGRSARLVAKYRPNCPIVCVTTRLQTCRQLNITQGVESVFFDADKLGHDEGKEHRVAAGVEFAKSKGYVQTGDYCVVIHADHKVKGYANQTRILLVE
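Kinase-Glo luminescence read after 1 h RT reaction of 0.1 nM LmPK with 0.5 mM PEP and 0.1 mM ADP. Activity scaled between uninhibited and enzyme-free controls.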
* = called active by the depositor; ? = inconclusive; / = no result shown; [ ] = another dose, or the depositor's remark. Unless noted, calls follow the shape of the dose curve; as a rule, active = well fitted curve in the direction sought with a large enough effect; inconclusive = small, poorly fitted or top-dose-only effect, or another doubt; inactive = no such curve, though single readings can be large; an effect the other way counts as inactive or inconclusive.

SMILES	FBPA Giardia inh	Sm TGR block	TbPYK inhibitor	Shiga toxin inh	Cycloheximide cs	LmPK inhibitor
CC(=O)Nc1ccc2nc(-c3ccco3)[nH]c2c1	-12.4%	?	-4.0%	87.3*	35.2*	1.4%
CCOC(=O)c1ccc(NC(=S)N2CCSC2c2ccc(OC)cc2)cc1 (configuration not stated)	-6.7%	-11.8%	-2.8%	23.4*	26.0*	7.4%
CN1CCN(c2ncc3nc(-c4cccs4)c(=O)n(C[C@H]4CCCO4)c3n2)CC1	-4.5%	/	-5.7%	/	/	/
CCC(=O)Nc1cc2nn(-c3ccc(OC)cc3)nc2cc1C	7.9%	5.2%	1.8%	90.1*	51.7*	3.0%
O=C(Nc1ccc(C(=O)N2CCOCC2)cc1)c1ccccc1	/	/	-16.1%	/	/	/
COc1ccc(S(=O)(=O)N2CN(Cc3ccco3)c3nc4ccccc4nc32)cc1	-17.2%	11.2µM*	-4.6%	34.6	12.8	-0.1%
CSc1ncccc1C(=O)OCc1ccccc1	1.6%	0.0%	0.4%	87.0*	31.3*	-6.0%
COc1ccc(C(=O)N/N=C(\c2ccccc2)c2ccccn2)cc1	-14.4%	-8.6%	-4.5%	53.4*	16.0	0.9%
C/C(=N\NC(=O)COc1ccc([N+](=O)[O-])cc1)c1ccco1	/	-19.4%	-5.9%	/	/	/
C(=C\c1ccccc1)/CN1CCN(C(c2cccc3ccccc23)c2nnnn2-c2ccc3c(c2)OCCO3)CC1 (configuration not stated)	/	/	2.2%	/	/	/
N#C/C(=N\Nc1ccccc1)C(=N)N1CCOCC1	-6.4%	7.3%	1.6%	41.0*	30.1*	-5.7%
O=C(NCCN1CCN(C(=O)c2cccc(OC(F)F)c2)CC1)c1cccc(OC(F)F)c1	/	/	4.0%	/	/	/
Cc1ccc(Nc2nnc(SC3CCOC3=O)s2)cc1 (configuration not stated)	-21.5%	-20.9%	-5.9%	13.2	0.7	-2.5%
Cc1ccc(S(=O)(=O)N2CCOCC2)cc1C(=O)Nc1nc2ccccc2[nH]1	-13.2%	-3.2%	1.1%	13.2	18.3*	0.6%
CCN(C(=O)c1ccc2c(=O)n3c(nc2c1)CCCCC3)c1ccc(F)cc1	17.2%	-7.5%	0.5%	13.5	-0.5	-9.2%
Cc1cccc(-c2noc(C3CCCCC3)n2)c1	13.9%	0.6%	5.8%	198.5*	54.6*	-9.8%
CC(C)C[C@@H](NC(=O)[C@@H](COC(C)(C)C)NC(=O)[C@H](Cc1ccc(O)cc1)NC(=O)[C@@H](CO)NC(=O)[C@@H](Cc1c[nH]c2ccccc12)NC(=O)[C@@H](Cc1cnc[nH]1)NC(=O)[C@@H]1CCC(=O)N1)C(=O)N[C@H](CCCN=C(N)N)C(=O)N1CCC[C@H]1C(=O)NNC(N)=O	/	/	-9.4%	/	/	/
CC1Cc2nc(SCC(=O)Nc3nccs3)n(Cc3ccccc3)c(=O)c2S1 (configuration not stated)	-7.6%	1.6%	-4.9%	-8.2	0.8	4.0%
CC1(C)Cc2c(cnn2-c2ccc(F)cc2)C(NC(=O)c2ccc(=O)oc2)C1 (configuration not stated)	/	3.3%	5.9%	57.2	22.4*	-1.8%
O=C(Nc1ncc2c(n1)-c1ccccc1CC2)c1ccc(F)cc1	-5.9%	0.0%	1.7%	-6.6	-3.0	2.4%
COc1ccc2c(=O)c(-c3ccc(OC)c(OC)c3)coc2c1	3.1%	3.7%	6.5%	54.4*	24.5*	0.6%
COc1ccc(N(CC(=O)N2CCN(c3ccc(F)cc3)CC2)S(=O)(=O)c2c(C)nn(C)c2C)cc1	/	-8.3%	-6.8%	/	/	/
CCCCCC[n+]1c(-c2ccc(Cl)cc2Cl)csc1Nc1ccccc1	2.5%	-3.1%	2.3%	-2.7	-6.1	-1.2%
Cc1ccc(-c2cc(C(=O)Nc3cc(C)ccc3O)no2)cc1	3.8%	1.6%	3.5%	20.1	12.0	-2.8%
CCOC(=O)CC(=O)CSc1nc2ccc(OC)cc2cc1C	-6.1%	/	-0.7%	50.6*	20.6*	4.6%
SMILES	FBPA Giardia inh	Sm TGR block	TbPYK inhibitor	Shiga toxin inh	Cycloheximide cs	LmPK inhibitor
CCOc1cc(C(=O)N2CC(=O)Nc3ccc(C)cc3C2c2ccccc2)cc(OCC)c1OCC (configuration not stated)	/	4.5%	1.0%	/	/	/
CC(=O)N1CCc2cc(S(=O)(=O)CCC(=O)N(C)Cc3ccco3)ccc21	7.8%	-31.1%	-2.6%	-20.4	10.1	-1.8%
Cc1nc(NC(=O)c2ccncc2)sc1C(=O)N(C)C	-27.6%	4.2%	3.6%	-11.6	9.6	0.6%
Cc1cc(NC(=O)c2cc(-c3ccc(C)c(C)c3)nc3ccccc23)no1	-3.2%	1.9%	-3.9%	20.1*	2.6	3.0%
CCc1ccc(CCC(=O)Nc2nnc(C)s2)o1	18.6%	?	-6.4%	-1.6	3.2	3.7%
CS(=O)(=O)c1ncc(Cl)c(C(=O)Nc2ccc(OC(F)F)cc2)n1	2.6%	7.94µM*	4.6%	-5.7	-7.6	0.5%
O=C(Nc1ccc2c(c1)Cc1ccccc1-2)c1cc2ccccc2o1	/	/	2.2%	/	/	/
CC(=O)Nc1nc2cc3c(cc2s1)OCO3	1.1%	-1.2%	-9.1%	95.8*	30.9*	-15.4%
CCOc1cc(/C=N/Nc2nc(Nc3ccccc3)nc(N3CCCCC3)n2)ccc1OCC(=O)O	7.3%	-2.9%	-3.1%	-5.6	2.9	2.9%
COc1ccccc1CNc1cc(-c2ccccc2)nc2nncn12	/	35.5µM*	0.2%	/	/	/
O=C(N/N=C/c1ccc(Br)cc1)c1ccc(Br)o1	-5.9%	-9.6%	-6.2%	65.5*	50.6*	-28.4%
CCOC(=O)N/N=C\c1ccc(OC/C=C/c2ccccc2)cc1	5.1%	1.7%	1.2%	17.5	11.6	6.2%
O=[N+]([O-])c1nn(-c2ccc3c(c2)OCCO3)n(O)c1=Nc1ccccc1	?	-5.6%	-13.9%	168.0*	142.4*	0.2%
CCC(=O)N1N=C(c2ccc(Cl)cc2)CC1c1ccco1 (configuration not stated)	0.3%	-5.6%	-2.4%	12.4	2.0	2.0%
Cc1cccc(S(=O)(=O)NC(=O)C2(C)CCN2C(=O)Cc2ccc(-c3ccccc3)cc2)c1 (configuration not stated)	/	/	1.6%	/	/	/
CCc1ccc(-c2csc3nc[nH]c(=O)c23)cc1	-5.3%	5.5%	-2.5%	15.3	22.5*	-2.5%
CS/C(Nc1cc(Cl)ccc1Cl)=C(/C#N)C(=O)c1ccco1	-10.4%	-23.1%	31.6µM*	24.9	12.9	22.4µM*
CC1(C)OC(c2ccccc2)=C/C(=C/C=Nc2ccccc2)O1	-7.7%	-9.6%	-6.4%	34.9*	16.5*	-3.9%
O=C(NCC1CCCN(C(=O)c2cscn2)C1)c1ccccc1Cl (configuration not stated)	1.8%	-9.0%	-3.6%	30.3*	25.5*	-5.6%
CN1CCN(c2ncc3nc(-c4ccccc4)c(=O)n(C4CC4)c3n2)CC1	-3.8%	/	/	/	/	/
COC(=O)C1(Cc2cc(-c3ccc([N+](=O)[O-])cc3)no2)CCN(C(=O)OC(C)(C)C)CC1	/	20µM*	-0.5%	/	/	/
CCc1sc(C(=O)N2CCc3ccccc32)cc1C	-6.5%	8.5%	-10.0%	102.3*	66.1*	25.1µM*

From PubChem BioAssay
